Molecules are shown by their SMILES. Hit rate of the full screen: of about 63,000 compounds, about 1,100 (1.7%) were called active. This excerpt belongs to a sample that is enriched for actives. Potency and affinity values are given separately. A number with no mark means an inactive call. Cut-off read from the data, not from the text of the source: active = cytotoxicity above about 50%; inactive = the rest.

The test in a line: HPDE-C7 pancreatic duct cell viability loss – fluorescence, HTS (AID 430).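 Note: cells exposed to compound for 48 hours before viability readout; 0% = vehicle and 100% = reference cytotoxic drug.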 The settings on record: HPDE-C7 pancreatic duct cells viability, at 10 µM, stronger effect = higher value.
On to `CC(C)(C)Nc1cccccc1=O`, for which the cytotoxicity is -8%.
The value for `Cc1ccc(SCc2cn3c(C)csc3n2)cc1` was -10.2%; that for `CCNc1sc(C(=O)c2cccs2)c(N)c1C#N` was -12.7%.
With `O=C(NC1CC2CCCC(C1)N2S(=O)(=O)c1ccccc1)c1ccccc1` (configuration not stated), the cytotoxicity is -1.3%.
The value for `Cc1cc(C)n(-c2nnc(C)n2/N=C/c2cc(Br)ccc2OCc2ccccc2)n1` was 57.6% (active); that for `N#CC1=C(N)Oc2cc(O)ccc2C1c1ccccc1` (configuration not stated) was -11.3%.
As for `CC1(C)OC(=O)N(c2ccccn2)C1(C)O` (configuration not stated), the figure is 2.3%; as for `Cc1cccc(C)c1NC(=O)C(c1ccccc1)N1CCC2(CC1)OCCO2` (configuration not stated), 9.2%; as for `COc1ccc(OC)c(S(=O)(=O)n2nnc3ccccc32)c1`, -7%.
As for `COCCOC(=O)c1[nH]c2c(c1C)C(=O)C(C(=O)OC)C(C)C2` (configuration not stated), the figure is -7.3%.
As to `Cn1nc(C(=O)Nc2ccc(S(=O)(=O)N3CCCCC3)cc2)ccc1=O`, the cytotoxicity was -4.3%.
With `CCCC(=O)N1CCN(c2ccc(NC(=O)c3cc4ccccc4o3)cc2)CC1`, the cytotoxicity was -13.7%.
The value for `Clc1ccc(Cn2nnc(-c3ccc(CN4CCOCC4)cc3)n2)cc1` was -26.4%; that for `COc1cc(C(=O)N2CCN(c3cc(Cl)ccc3Cl)CC2)cc(OC)c1OC` was 64.3% (active).
In the case of `COc1cc(C2CC(=O)c3cnc(N4CCN(Cc5ccccc5)CC4)nc3C2)cc(OC)c1OC` (configuration not stated), the cytotoxicity is 46%.
For the compound `Cn1cccc1Cc1nnc(SCC(=O)Nc2ccccc2)n1-c1ccc(F)cc1`, the cytotoxicity is 0%.
The value for `N#Cc1c(NC(=O)Cn2c(=O)oc3ccccc32)oc(-c2ccccc2)c1-c1ccccc1` was 72% (active); that for `Cc1cc(C)n(-c2nnc3n2N=C(c2c[nH]c4ccccc24)CS3)n1` was 51.3% (active).
`COc1cc2c(cc1OC)CN(C(=O)c1ccccc1C(=O)O)CC2`: the cytotoxicity was -15.6%.
Regarding `O=C(NCc1ccco1)c1cccc(NC(=O)c2ccccc2)c1`, the cytotoxicity was 10.1%.
The value for `Cc1ccccc1-n1c(C)nnc1SCC(=O)N1CC(=O)Nc2ccccc21` was 4.2%; that for `Cn1c(C(=O)Nc2ccc3c(c2)OCCO3)cc2c(=O)n(C)c3ccccc3c21` was 60% (active).
As for `O=C(NCCC1=CCCCC1)C1CC(=O)N(C2CCCCC2)C1` (configuration not stated), the figure is 1.5%; as for `CCCCCCOc1ccc(C(=O)n2cnc(N)n2)cc1`, 71.3% (active); as for `Nc1ccccc1-c1nnc(SCc2ccccc2F)[nH]c1=O`, 3.6%.
On to `Cc1ccccc1NC(=O)C1CCCN(S(=O)(=O)c2cnc[nH]2)C1` (configuration not stated), for which the cytotoxicity was -5.3%.
The value for `O=c1c2ccccc2nc(SCc2ccccc2)n1Cc1ccco1` was 8.4%; that for `O=C(CCCSc1nc2ccccc2s1)NCc1ccco1` was -2.9%; that for `O=C(CCCCCN1C(=O)CCC1=O)Nc1ncn[nH]1` was -2.1%.
The value for `N#Cc1c(N)nc2c(c1N)CC(=O)N2c1ccccc1-c1ccccc1` was 0.1%; that for `O=C(c1ccco1)N1CCN(C(=O)c2cnn3c2NC(c2cccs2)CC3C(F)(F)F)CC1` (configuration not stated) was -5%.
For `C=CCn1c(SCC(=O)NC(=O)NCc2ccco2)nc2sc(CC)cc2c1=O`, the cytotoxicity is 57.6% (active).
As for `Cc1cc2cc(CN(C(=O)C3CC3)C3CCCC3)c3nnnn3c2cc1C`, the figure is -22.1%; as for `CCOC(=O)CC(=O)CSc1nc2c(cc1C#N)CCCCC2`, -5.9%.
In the case of `O=C(Cc1ccc(S(=O)(=O)N2CCOCC2)s1)Nc1ccc2c(c1)CCC2`, the cytotoxicity was 3.3%.
For `COc1ccc(OC)c(Nc2cc(C)nc3ccccc23)c1`, the cytotoxicity is -3.8%.
The value for `CCOc1ccc(-c2nnc(SCC(=O)N(CC)CC)n2N)cc1` was -5.3%; that for `CNc1oc(Cc2cccc3ccccc23)nc1C#N` was 3.8%; that for `COc1ccc2[nH]c(=O)c(CN(C3CCCCC3)C(c3nnnn3Cc3ccco3)C(C)C)cc2c1` (configuration not stated) was 21.5%.
The value for `CC(C)(C)C1CCc2nc(NC(=O)Cc3cn4ccsc4n3)sc2C1` (configuration not stated) was 57.3% (active); that for `Cc1onc(-c2ccccc2Cl)c1C(=O)N1CCN=C1SCc1cccnc1` was -11.9%.
The value for `COCCSc1nnc(NS(=O)(=O)Cc2ccccc2)s1` was -1.4%; that for `Cc1ccccc1CN1C(=O)C2(OCCCO2)c2ccccc21` was -4%.
`Cc1ccc(N2C(=O)CC(N(O)C3CC(=O)N(c4ccc(C)cc4)C3=O)C2=O)cc1` (configuration not stated): the cytotoxicity is 14.1%.
As for `Cc1c(C(=O)OC2CCC(C)CC2)[nH]c2c1C(=O)CCC2` (configuration not stated), the figure is -8.8%.
The value for `CCCNC(=O)c1cc(-c2ccco2)on1` was -2.4%; that for `Cc1ccccc1OCc1nc(-c2ccccc2)no1` was -12.2%; that for `Cc1cccc(N(CC(=O)NC2CCCC2)C(=O)CS(=O)CC(=O)Nc2ccc3c(c2)OCO3)c1` (configuration not stated) was 0.1%.
The value for `CCCCn1c(=O)[nH]c(=O)c2c1nc(-c1ccc(C#N)cc1)n2C1CCCC1` was -7%; that for `COc1ccc(C(CNC(=O)Cn2[nH]c(=O)c3ccccc3c2=O)N2CCCC2)cc1` (configuration not stated) was 1.8%; that for `Cn1cc(/C=N/n2cnc3scc(-c4ccccc4)c3c2=O)c2ccccc21` was 68.4% (active).
In the case of `CCN1CCN(CCCNC(=O)c2cc3sccc3n2CC)CC1`, the cytotoxicity is 3.8%.
For `CCc1cc2c3c(c(=O)oc2cc1OC)CCCC3`, the cytotoxicity was 0%.
As for `COC(=O)c1ccccc1NC(=O)c1cc2sccc2n1C`, the figure is 3.3%.
As for `O=C(Nc1ccc(F)cc1F)c1cc(-c2ccco2)on1`, the figure is -5.3%; as for `c1ccc(-c2ccc(OCCOCCn3cncn3)cc2)cc1`, -14.6%.
The value for `CCCn1c(CN(Cc2ccccc2)Cc2ccccc2)nc2c1c(=O)n(C)c(=O)n2C` was -14.9%; that for `CCCCc1cc(=O)oc2cc(C)c(CN3CCCC3)c(O)c12` was -12.4%.
Regarding `Cc1ccc2c(c1)c1c3n2CCN(C(=O)C2CC2)C3CCC1` (configuration not stated), the cytotoxicity was -6.9%.
As to `N#CC(c1nc2ccccc2nc1N1CCCC1)S(=O)(=O)c1ccccc1` (configuration not stated), the cytotoxicity is -10.1%.
`CCOC(=O)c1ccc2c(c1)nc(SCc1cn3ccsc3n1)n2CC`: the cytotoxicity was 19.7%.
The value for `COc1ccc(-c2nnc3ccc(SCC(=O)N4CCN(c5ccccc5)CC4)nn23)cc1` was -6.6%.
As for `COc1cccc(NC(=O)c2ccccc2-c2nc(-c3cccc(C)c3)no2)c1`, the figure is 24.8%; as for `CC1=CCC(C(C)(C)NC(=O)c2ccccc2)C/C1=N\O` (configuration not stated), -14.7%; as for `CCc1c(O)nc(SCC(=O)Nc2ccc(OC)cc2)n(C2CCCCC2)c1=O`, -8.3%.
As for `CCOC(=O)CN(C(=O)CSc1nnc(-c2ccncc2)n1CCCN(C)C)c1ccccc1`, the figure is -4.8%.
With `COc1cccc(C2=CC(c3ccc(N(C)C)cc3)n3nnnc3N2)c1` (configuration not stated), the cytotoxicity was -3%.
As for `CCOC(=O)c1ccccc1NC(=O)c1cccs1`, the figure is -6%; as for `Cc1cc(-c2cc(-c3ccc(Cl)cc3)nc(N)c2C#N)co1`, 77.8% (active).
As for `O=C(c1cccs1)N1CCN(S(=O)(=O)N2CCOCC2)CC1`, the figure is -21.3%; as for `Cc1nc(SCC#N)c2c3c(sc2n1)CCC3`, -19%; as for `Cc1cccc(C)c1-n1nnnc1S(=O)(=O)Cc1ccccc1Cl`, 1%.
With `Cc1cc(Cl)ccc1OCc1nc(-c2ccc(O)cc2)n[nH]1`, the cytotoxicity was 77.3% (active).
Consider `CSCSC1=C(C#N)C(c2ccc(Cl)cc2)C(C(C)=O)=C(C)N1` (configuration not stated), for which the cytotoxicity was -18.3%.
The value for `CSc1ccc(C2C(C#N)=C(N)Oc3c2ccc(=O)c2c(C)oc(C)c32)cc1` (configuration not stated) was -8.9%; that for `CN1CCCN(C(c2ccccc2)c2ccc(Cl)cc2)CC1` (configuration not stated) was 12.4%.
The value for `CN1CCN(Cc2nc3c(c(=O)[nH]c(=O)n3C)n2Cc2c(F)cccc2Cl)CC1` was -13.5%.
`C1CCN(c2nc(N3CCCC3)nc(N3CCNCC3)n2)C1`: the cytotoxicity was 2.6%.
As for `CCCCCOC(=O)c1[nH]c2c(c1C)C(=O)CC(c1ccco1)C2` (configuration not stated), the figure is 68.9% (active); as for `O=C(Nc1ccc(OC(=O)c2ccco2)cc1)c1ccco1`, -10.9%.
With `C=C(C)CSc1nc2ncccc2[nH]1`, the cytotoxicity was -0.6%.
As for `COc1ccc(O)c(-c2[nH]ncc2C(=O)c2ccccc2C)c1`, the figure is -8.4%; as for `Cc1cc(C)n(-c2nnc3n2N=C(c2ccccc2)CS3)n1`, -0.3%.
Turning to `Cc1nn(CCO)c2c1C(=O)CCC2`, the cytotoxicity was -9.1%.
The value for `CCOC(=O)c1sc(NCCNc2nc(C)c(C(=O)OCC)s2)nc1C` was -1.3%; that for `CCOC(=O)CSC1=NC(=O)CS1` was -7%; that for `Cc1cc(N2CCN(C(=O)c3ccco3)CC2)n2nc(C)nc2n1` was 3%.
As for `O=C1c2ccccc2CCC1C(O)c1ccccn1` (configuration not stated), the figure is -15%.
As for `CCCc1cc(C(=O)Nc2sc(C(C)=O)c(C)c2C(=O)OCC)no1`, the figure is -5.5%; as for `O=C(Nc1nc2ccccc2[nH]1)c1ccc(F)cc1`, -12.8%; as for `CC1CN(c2nc3ccccc3nc2C(C#N)C(=O)NC2CCCCC2)CC(C)O1` (configuration not stated), -15.5%.
Turning to `O=C(CCc1nc2ccccc2c(=O)[nH]1)OCc1nnc(-c2ccccc2)o1`, the cytotoxicity is 8.5%.
As to `O=C(NCc1cccnc1)C1CC(c2ccc(F)cc2)=NO1` (configuration not stated), the cytotoxicity is -10.8%.
The value for `CCOC(=O)C1C2C=CC3(CN(c4cccc(Cl)c4)C(=O)C13)O2` (configuration not stated) was -0.8%.
Take `CCN=C1SC(C(=O)NCCc2ccccc2)CC(=O)N1CC` (configuration not stated): the cytotoxicity is 5.8%.
The value for `O=C1c2ccccc2C(=O)N1Cc1ccco1` was -1.5%; that for `Cc1cc(=O)n2[nH]c(C)c(-c3ccccc3)c2n1` was -5%.

For the origin of these results see PubChem BioAssay AID430 (Sanford-Burnham Center for Chemical Genomics, 2006).
